Structures are written as SMILES. About 11,000 (3.1%) of roughly 360,000 compounds were called active. No stated cut-off is given here; in the data, active means activity change below about -30%; inactive means the rest. The sample as a whole holds a higher share of actives than the screen did.
On the % scale 0 is the no-effect control and ±100 the full control effect.

D(1A) dopamine receptor (Homo sapiens), sequence (P21728 whole entry, looked up): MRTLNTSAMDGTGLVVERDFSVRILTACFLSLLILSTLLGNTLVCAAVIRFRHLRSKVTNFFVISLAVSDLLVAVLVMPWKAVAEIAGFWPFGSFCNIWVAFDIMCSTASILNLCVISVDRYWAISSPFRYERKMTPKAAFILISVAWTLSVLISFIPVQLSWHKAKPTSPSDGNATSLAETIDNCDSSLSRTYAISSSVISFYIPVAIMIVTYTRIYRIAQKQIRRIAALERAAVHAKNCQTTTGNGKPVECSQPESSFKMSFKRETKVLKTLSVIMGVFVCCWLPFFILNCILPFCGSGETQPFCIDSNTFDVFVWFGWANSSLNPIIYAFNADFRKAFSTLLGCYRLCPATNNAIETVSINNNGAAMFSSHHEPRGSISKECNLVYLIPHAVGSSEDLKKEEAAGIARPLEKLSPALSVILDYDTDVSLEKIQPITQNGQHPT

This assay addresses D(1A) dopamine receptor (Homo sapiens) (UniProt P21728). Kind of assay: Antagonist of Human D 1 Dopamine Receptor: qHTS. The note with it: HEK293 TREx D1 cells, calcium flux, dopamine EC80; at 10 µM; stronger effect = lower value. In short, it runs like this:
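Cells carrying a force-coupled, tetracycline-inducible human D1 receptor report calcium flux. Each well gets a 10 s baseline, compound with 180 s monitoring, then an EC80 dopamine stimulus with a second 180 s kinetic read.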
(In general: qHTS replaces the single test concentration by a dilution series.)
Turning to `COc1ccccc1C(=O)Nc1ccnn1C1CCN(Cc2cnn(C)c2)CC1`, the activity change, negative = inhibition is 1.08% (inactive).

Consider `Cc1ccc(-n2nc(C)c3c(C)cc(=O)n(CC(=O)Nc4ccc(C(C)C)cc4)c32)cc1`, for which the activity change, negative = inhibition is 14.4% (inactive).

Consider `COc1ccccc1CCNC(=O)c1cccn1-c1nnc(N2CCCCC2)s1`, for which the activity change, negative = inhibition was 13.6% (inactive).

As to `O=C(Nc1ccc(F)cc1F)c1cnn(-c2ccc(F)cc2)c1-n1cccc1`, the activity change, negative = inhibition is 1.78% (inactive).

Regarding `Cc1cn(C)c(CC(=O)NCc2ccccc2)c1C(=O)O`, the activity change, negative = inhibition was 0.691% (inactive).

For `NS(=O)(=O)c1ccc(CNC(=O)c2cnccn2)cc1`, the activity change, negative = inhibition is 9.99% (inactive).

In the case of `O=S(=O)(NCC(c1ccccc1)N1CCc2ccccc21)c1ccccc1` (centres undefined), the activity change, negative = inhibition was 6.46% (inactive).

Take `Cc1ccc(NC(=O)c2cc(S(=O)(=O)NCCC3=CCCCC3)ccc2F)cc1C`: the activity change, negative = inhibition is -29.8% (inactive).

On to `O=C(CCc1nc(CN2CCN(S(=O)(=O)c3ccc(Br)cc3)CC2)no1)N1CCCCC1`, for which the activity change, negative = inhibition is -0.355% (inactive).

Turning to `Cc1ccc2nc(NC(=O)C3CCN(S(=O)(=O)c4ccc5c(c4)oc(=O)n5C)CC3)sc2c1`, the activity change, negative = inhibition was -9.2% (inactive).

Turning to `CCc1ccccc1N(C)C(=O)C1CCCN(c2ncnc3onc(-c4ccc(F)cc4)c23)C1` (centres undefined), the activity change, negative = inhibition was -2.86% (inactive).

Turning to `CCOC(=O)CSc1nnc(NC(=O)c2cccc(S(=O)(=O)N3CCCC3)c2)s1`, the activity change, negative = inhibition is -6.95% (inactive).

For the compound `Cc1ccc(CNC(=O)CCc2c(C)nn(-c3ccc(N4CCCC4)nn3)c2C)cc1`, the activity change, negative = inhibition is -0.419% (inactive).

In the case of `CCN1CCCC1CNC(=O)Cn1cnc2ccc(S(=O)(=O)N3CCC(C)CC3)cc2c1=O` (centres undefined), the activity change, negative = inhibition was -45% (active).

`CC(C)(C)CC(=O)Nc1nnc(SCC(=O)NCc2cccs2)s1`: the activity change, negative = inhibition was 3.61% (inactive).

Regarding `CCC(C(=O)N1CCN(S(=O)(=O)c2sc(C(=O)O)c(C)c2C(=O)O)CC1)c1ccccc1` (centres undefined), the activity change, negative = inhibition is -4.86% (inactive).

Turning to `COc1ccc(NC(=O)Cn2c(-c3ccc(OC)cc3)cn(-c3ccc(C)cc3)c2=O)cc1`, the activity change, negative = inhibition is 3.29% (inactive).

For the compound `COc1ccc(Cl)cc1C(=O)NCc1cn(C)nc1C`, the activity change, negative = inhibition was -31.1% (active).

In the case of `COc1ccc([C@@H]2[C@@H]3C(=O)N(C(C)(C)C)C(=O)[C@@H]3[C@]3(Cc4ccccc4)C(=O)N(c4cccc(Br)c4)C(=O)N23)cc1`, the activity change, negative = inhibition was -34.9% (active).

Take `CC(C)(C)OC(=O)N1CCC(c2c(C(=O)N3CCN(c4cccc(Cl)c4)CC3)cnn2-c2cccc(Cl)c2)CC1`: the activity change, negative = inhibition is -2.09% (inactive).

For the compound `Cc1ccccc1CN1CCC(CNC(=O)c2c(C)oc3ncnc(N4CCCCC4)c23)CC1`, the activity change, negative = inhibition was -6.32% (inactive).

For `Cc1cc2c(cc3c(SCc4cccc(Cl)c4)nnc(C)n32)o1`, the activity change, negative = inhibition was -2.95% (inactive).

For the compound `CCOc1ccccc1C1CC(c2ccccc2)Nc2nc(N)nn21` (centres undefined), the activity change, negative = inhibition is -30.1% (active).

On to `CCCCN1C(=O)c2[nH]nc(-c3ccccc3O)c2C1c1cccc(OCc2ccccc2)c1` (centres undefined), for which the activity change, negative = inhibition was 6.88% (inactive).

Values taken from PubChem BioAssay AID504652 (National Center for Advancing Translational Sciences (NCATS), 2011).
